Out of some 44,000 compounds screened, about 370 (0.84%) were called active. No rule for the calls is given here. Shown is part of a subset that was picked to be rich in actives.

The nature of the assay: inducers of TAG accumulation in Chlamydomonas, primary screen, qHTS, Chlamydomonas reinhardtii (AID 1159537).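 Also: hits raise Nile Red signal meaning more stored TAG.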 As to conditions: Nile Red fluorescence, 72 h, screened at 10 µM (by protocol).
With `OCCN1CCN(C2CCN(Cc3ccc(Cl)cc3)CC2)CC1`, the outcome was inactive.

For the compound `Cc1ccc(C(=O)N2CCN(c3ccccc3)CC2)cc1`, the compound was called inactive.

As to `CN(C)CCCn1cnc2ccccc21`, the outcome was inactive.

With `CN1CCN(C(=O)c2sc3cc(Cl)ccc3c2Cl)CC1`, the compound was called active.

As to `CC(C)(C)C1CCC(NCc2ccncc2)CC1` (stereo not drawn), the call was active.

For `COc1ccccc1CN(C)C1CCN(C)CC1`, the call was inactive.

For `COc1ccc(Cl)cc1NC(=O)CSc1nc2ncccc2[nH]1`, the compound was called inactive.

Turning to `O=S(=O)(NCCN1CCOCC1)c1ccc(I)cc1`, the compound was called inactive.

In the case of `O=C1C(=O)N(c2ccccc2)C(c2ccccc2[N+](=O)[O-])C1=C(O)c1ccccc1` (stereo not drawn), the result was inactive.

In the case of `O=C(C1=C(O)C(=O)N(c2ncccn2)C1c1cccc([N+](=O)[O-])c1)c1ccco1` (stereo not drawn), the outcome was inactive.

With `CCc1ccc(OCC(=O)Nc2ccc(F)cc2)cc1`, the result was inactive.

For `COc1ccc(CNC(=O)C(c2ccccc2)c2ccccc2)cc1`, the compound was classed as inactive.

As to `Clc1ccc(OCCCCN2CCOCC2)c(Br)c1`, the call was active.

For the compound `O=S(=O)(Nc1cccc(O)c1)c1ccc(-c2ccccc2)cc1`, the result was inactive.

Consider `Cc1cc(C)c2nc(C)cc(Nc3ccc4c(c3)OCCO4)c2c1`, for which the compound was called inactive.

Turning to `O=C(NC12CC3CC(CC(C3)C1)C2)c1ccccc1C(=O)NC12CC3CC(CC(C3)C1)C2`, the call was inactive.

As for `Cc1cccc(OCC(=O)Nc2cc(-c3nc4ncccc4o3)ccc2C)c1`, the call was inactive.

As to `COc1cc(C(=O)Nc2sc3c(c2C(N)=O)CCC3)cc(OC)c1OC`, the result was inactive.

For the compound `CC1(C)CC(=O)c2cnc3cc(-c4ccccc4)nn3c2C1`, the call was inactive.

With `O=C(c1ccc(CN2CCOCC2)cc1)N(Cc1ccccc1)Cc1ccccc1`, the result was active.

Take `Cc1nnc(NC(=O)CSc2nnnn2-c2ccc(Cl)cc2)s1`: the call was inactive.

`CCOc1ccc(-c2cc(C(=O)NCc3ccccn3)c3ccccc3n2)cc1`: the call was inactive.

Take `CC1CCCN(CCCCOc2ccccc2F)C1` (stereo not drawn): the compound was classed as inactive.

Turning to `C=CCn1c(=O)c(C2=NS(=O)(=O)c3ccccc3N2)c(O)c2ccccc21`, the compound was called inactive.

Take `O=C(O)c1ccccc1C(=O)c1ccc(O)cc1O`: the compound was classed as inactive.

Turning to `COc1ccc(N(CC(=O)N(C)Cc2ccccc2)S(C)(=O)=O)cc1OC`, the outcome was inactive.

For `COc1ccc(CSc2nnc(-c3ccc(Cl)cc3Cl)o2)cc1[N+](=O)[O-]`, the compound was called inactive.

Turning to `Cn1c(SCC(=O)Nc2cccc([N+](=O)[O-])c2)nc2ccccc21`, the call was inactive.

`COc1ccc(OC)c(NC(=O)CC2CCCCC2)c1`: the outcome was inactive.

Consider `Cc1cc(C)nc(NS(=O)(=O)c2ccc(N/C=C\C(=O)c3cccs3)cc2)n1`, for which the call was inactive.

Consider `NC(=O)c1c(NC(=O)COc2ccc([N+](=O)[O-])cc2)sc2c1CCCC2`, for which the result was inactive.

Turning to `O=C1NCCCc2nc(N3CCOCC3)sc21`, the result was inactive.

As for `CC(=O)Nc1ccc(CN2CCN(c3ccc(C(C)=O)cc3)CC2)cc1`, the outcome was inactive.

As to `O=C(CCN1CCCC1)Nc1ccc2c(c1)CCC2`, the compound was classed as inactive.

In the case of `CNC(=O)CN(c1ccc(F)cc1)S(C)(=O)=O`, the outcome was inactive.

Take `Cc1ccc(CNC(=O)c2ccccc2Br)cc1`: the call was inactive.

With `Cc1ccc(C(C)C)c(OCC(O)CN2CCCC(C)C2)c1` (stereo not drawn), the outcome was inactive.

On to `O=C(O)c1ccc(C(=O)O)c(S(=O)(=O)c2cc(C(=O)O)ccc2C(=O)O)c1`, for which the compound was called inactive.

As to `CCOc1ccc(CN2CCCN(C)CC2)cc1`, the outcome was inactive.

For the compound `COc1ccccc1/C=C(/C#N)c1nc2ccccc2[nH]1`, the result was inactive.

For `CCOc1ccccc1NC1=NS(=O)(=O)c2ccccc21`, the result was inactive.

Take `Clc1ccc(OCc2nc(-c3cccnc3)no2)c(Cl)c1`: the compound was classed as inactive.

With `O=C(O)Cn1c2ccccc2c2cc([N+](=O)[O-])ccc21`, the call was inactive.

On to `Cc1cc(OCCN2CCN(C)CC2)ccc1C(C)C`, for which the compound was classed as active.

Turning to `O=C(COc1ccc([N+](=O)[O-])cc1)Nc1cccc(Br)c1`, the compound was called inactive.

As for `Cc1ccccc1N(C(F)F)S(=O)(=O)c1cc([N+](=O)[O-])ccc1C`, the compound was classed as inactive.

Take `CCCCOc1ccc(N2C(=O)CC(N3CCN(c4ncccn4)CC3)C2=O)cc1` (stereo not drawn): the result was inactive.

Regarding `COc1ccccc1N1CCN(S(=O)(=O)c2cccc3cccnc23)CC1`, the outcome was inactive.

Take `CC(=O)N1CCN(Cc2c(Cl)cccc2Cl)CC1`: the compound was classed as inactive.

`NC(=O)c1cc(NC(=O)CCC(=O)O)ccc1N1CCOCC1`: the result was inactive.

Regarding `Clc1ccccc1OCCCCN1CCOCC1`, the result was active.

`Cc1ccc(N2CCN(C3CCCCCC3)CC2)cc1`: the call was active.

For the compound `O=C(NCCc1ccc(F)cc1)C1CC(=O)N(c2ccccc2)C1` (stereo not drawn), the result was inactive.

Turning to `Clc1cc(Br)ccc1OCCCCN1CCOCC1`, the result was active.

On to `Cc1cc(Cl)ccc1NC(=O)c1cccnc1`, for which the compound was classed as inactive.

For `NNc1ncnc2sc3c(c12)CCCC3`, the call was inactive.

Consider `COc1ccc(S(=O)(=O)N2CCN(c3ccccc3F)CC2)cc1OC`, for which the outcome was inactive.

As for `CC(=O)Nc1ccc(CN2CCOCC2)cc1`, the result was inactive.

On to `O=C(O)c1sc2cc(F)ccc2c1Cl`, for which the compound was classed as inactive.

Turning to `O=C(COc1ccc(Br)cc1)N1CCN(c2ccccc2F)CC1`, the result was inactive.

Regarding `O=C(COc1ccc(Br)cc1Cl)NCCO`, the compound was classed as inactive.

Consider `O=C(COc1ccc(Cl)cc1)Nc1ccc(F)c(F)c1`, for which the call was inactive.

With `NC(=O)CCSc1ccc(Cl)cc1`, the call was inactive.

In the case of `CCOc1ccc(N2C(=O)CC(SCC(=O)Nc3ccc(F)cc3)C2=O)cc1` (stereo not drawn), the compound was classed as inactive.

As for `COc1cc(C=O)ccc1OCCOc1ccc(C)cc1Br`, the result was inactive.

For `COc1ccc(C(=O)NCCCN2CCOCC2)cc1Br`, the compound was classed as inactive.

For `O=C(Nc1cccc(Cl)c1Cl)c1ccc(I)o1`, the call was inactive.

With `COc1cccc(NC(=O)Nc2nnc(-c3cccc(OC)c3)s2)c1`, the compound was called inactive.

Regarding `O=S(=O)(CCc1ccccc1)Nc1ccccc1`, the outcome was inactive.

Take `CC(=O)c1cc2c(cc1NC(=O)c1ccccc1Cl)OCCO2`: the compound was classed as inactive.

`NCCNc1ccc([N+](=O)[O-])c(N2CCCCC2)c1`: the compound was classed as inactive.

With `Cc1ccc(-c2nc(-c3cccnc3)no2)cc1Cl`, the call was inactive.

On to `CCOc1ccc(NC(=O)C(=O)NCCc2ccc(Cl)cc2)cc1`, for which the result was inactive.

As for `O=C(Nc1cccc(Cl)c1)Nc1ccccn1`, the outcome was inactive.

On to `CS(=O)(=O)N(CC(=O)N1CCCCCC1)c1cccc(Cl)c1Cl`, for which the result was inactive.

With `CCCC1CCc2c(sc(NC(=O)C3C4C=CC(C4)C3C(=O)O)c2C(N)=O)C1` (stereo not drawn), the compound was called inactive.

As for `O=C(c1cccc([N+](=O)[O-])c1)c1ccc2c(c1)C(=O)N(c1nccs1)C2=O`, the compound was called inactive.

For the compound `CCc1ccc(NC(=O)Nc2ccccc2)cc1`, the compound was classed as inactive.
